Rows were chosen to be rich in hits. Some 6% of all compounds tested hit in one or more screens of this group.
D1 ag – agonists of human D1 dopamine receptor; P21728; HEK293 T-REx D1 cells, calcium flux, agonist mode; activation, % at 2 µM; 360,000 tested, 1% active; in the data active = activation above about 30%; also: 0% is about no effect
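Inducible HEK293 T-REx D1 cells, force-coupled to calcium signalling, were plated at 4000 cells/well with tetracycline and held overnight at 30 C. After no-wash calcium dye loading, compound-evoked calcium rise over 180 s flagged agonists.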
DRD3 agonist – agonists of human D3 dopamine receptor. P35462. D3R DiscoveRx beta-arrestin cells, luminescence, 90 min. max activation, %. 410,000 tested, 0.58% active. AID 652048; in the data active = max activation above about 30%; also: 0% is about no effect
Target sequence (P35462 whole entry, looked up): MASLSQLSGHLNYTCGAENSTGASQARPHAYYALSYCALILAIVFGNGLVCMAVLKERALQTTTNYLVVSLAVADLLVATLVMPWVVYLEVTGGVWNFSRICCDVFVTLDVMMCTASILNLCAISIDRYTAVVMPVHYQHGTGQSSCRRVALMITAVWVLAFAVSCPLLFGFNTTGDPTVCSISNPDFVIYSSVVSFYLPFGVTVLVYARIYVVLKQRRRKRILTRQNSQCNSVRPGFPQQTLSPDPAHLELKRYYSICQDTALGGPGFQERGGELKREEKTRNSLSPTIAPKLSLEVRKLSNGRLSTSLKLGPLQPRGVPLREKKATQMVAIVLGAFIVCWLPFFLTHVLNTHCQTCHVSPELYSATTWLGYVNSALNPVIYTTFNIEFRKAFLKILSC
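Agonist-mode cell screen: cells plated at 1500/well and incubated overnight at 37 °C, then exposed to library compounds for 90 min at 37 °C. Detection reagent was added for 30–60 min at room temperature, and luminescence was read.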
D1 antagonist – antagonists of human D1 dopamine receptor; P21728; HEK293 TREx D1 cells, calcium flux, dopamine EC80; stronger effect = lower value; activity change, negative = inhibition, % at 10 µM; 360,000 tested, 3.2% active; in the data active = activity change below about -30%; also: % is scaled to controls: 0 for no effect and ±100 for the full control effect
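Allosteric or orthosteric antagonism assessed as attenuation of the calcium response to EC80 dopamine, added 180 s after compound, in induced HEK293 Trex D1 cells loaded with no-wash calcium dye.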
DRD3 antagonist – antagonists of human D3 dopamine receptor; P35462; D3R cells, DiscoveRx beta-arrestin luminescence, antagonist mode; stronger effect = lower value; max response, negative = inhibition, %; 360,000 tested, 2.5% active; in the data active = max response below about -50%; inconclusive = no clear call, values can overlap the other calls; also: % is scaled to controls: 0 for no effect and ±100 for the full control effect
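Cells expressing the human receptor were seeded at 1500 cells/well, incubated overnight at 37 degrees C in 5% CO2, then exposed to library compounds with dopamine controls for 90 minutes at 37 degrees C before luminescent detection.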
D1 PAM – enhances dopamine response at the human D1 receptor; P21728; HEK293 TREx D1 cells, calcium flux, dopamine EC20 potentiation; potentiation, % at 10 µM; 360,000 tested, 0.036% active; AID 504651; in the data active = potentiation above about 30%; also: 0% is about no effect
Starred values were filed as active, the others as inactive; u = inconclusive; x = no result given.

SMILES | D1 ag | DRD3 agonist | D1 antagonist | DRD3 antagonist | D1 PAM
COc1ccc(NC(=O)COC(=O)COc2cccc3c2OC(C)(C)C3)cc1 | 5 | -11 | 2 | -15 | 5
CC(=O)N(c1ccccc1)C1CCCC1 | 1 | -1 | 0 | 8 | -6
COc1ccc(NC(=O)CN(C)C(=O)c2ccccc2OCC(=O)Nc2cccc(C(F)(F)F)c2)cc1 | 13 | 9 | -33* | 13 | -5
Cc1ccc(-c2c(C)c(-c3ccc(F)cc3)nc(N)c2C#N)o1 | 8 | 1 | -31* | -14 | -8
COc1ccccc1NC(=O)CSc1nc2ccccc2cc1Cc1ccccc1 | 6 | -5 | -33* | 7 | -3
O=C(Nc1cccc(C(F)(F)F)c1)C1CCN(S(=O)(=O)c2ccc(N3CCCC3=O)cc2)CC1 | 9 | 0 | -47* | 1 | -11
CN1CCc2c(sc(/N=C/c3cc(Cl)ccc3O)c2C#N)C1 | 3 | 21 | -18 | -50* | -6
CCCCCCC1CCC(C(=O)Nn2c(C)nc3ccccc3c2=O)CC1 (centres undefined) | 2 | 30* | 8 | 18 | -2
CC/C(=N/Nc1ccccc1)c1cnnc(-c2ccccc2)n1 | -3 | 10 | -12 | -8 | -4
COc1ccc(-c2cc(C(=O)NCC3CCCCC3)[nH]n2)c(C)c1 | x | -31 | x | -79* | x
CCCOc1ccccc1C(=O)N1CCCCC1CCN1CCCCC1 (centres undefined) | 4 | 49* | 6 | x | 1
COc1ccc(Cl)cc1NC(=O)c1cc(S(=O)(=O)NC2CCCCCC2)ccc1F | 5 | -18 | -5 | x | 1
COc1ccccc1N/C(N)=N/c1nc(C(F)(F)F)cc(=O)[nH]1 | 4 | 6 | -57* | 2 | -10
Cc1ccc(C(=O)Cn2cnc3ccccc3c2=O)cc1C | 43* | -3 | -17 | -18 | -3
Cc1c(N=C2Nc3cccc4cccc2c34)c(=O)n(-c2ccccc2)n1C | 36* | -24 | -8 | 1 | -6
O=C(Cc1ccccc1)Nc1ccc(N2CCCCC2)cc1 | 3 | -3 | 6 | -3 | -1
O=C1N(CN2CCN(c3cccc(Cl)c3)CC2)c2ccccc2C12OCCCO2 | 3 | -30 | -15 | -83* | -6
COc1ccc(NC(=O)N2CCC(c3nc(-c4cccs4)no3)CC2)cc1 | 1 | 5 | -22 | 14 | -6
COc1cc(Cl)c(NC(=O)c2cc(S(=O)(=O)N3CCCCC3)c[nH]2)c(OC)c1 | 0 | -21 | -6 | x | 0
CCc1c(C)c2cc3c(c(C)c2oc1=O)OCN(CCc1ccc(OC)c(OC)c1)C3 | 8 | -25 | -2 | x | 0
CCOc1ccc(C(C)NC(=S)NCc2ccc(Cl)cc2)cc1 (centres undefined) | 35* | -3 | x | -11 | -5
CCC(CO)Oc1cc(NCc2ccccc2O)c2ncn(C(C)C)c2c1 (centres undefined) | x | 50* | x | 183 | x
C[C@H](CO)N1C[C@H](C)[C@@H](CN(C)C(=O)NC2CCCCC2)Oc2c(NS(=O)(=O)c3ccccc3)cccc2C1=O | x | 1 | x | 0 | x
Cc1ccc([N+](=O)[O-])cc1NC(=O)CCCOc1ccccc1 | 3 | -1 | -14 | -64* | -4
COc1ccc(CCNC(=O)c2cc3c(s2)-c2c(C)cccc2OC3)c(OC)c1 | 5 | -5 | -8 | x | -3
SMILES | D1 ag | DRD3 agonist | D1 antagonist | DRD3 antagonist | D1 PAM
CCc1nn2c(=O)cc(COC(=O)c3ccccc3NC(=O)c3ccc(C(C)(C)C)cc3)nc2s1 | 0 | -13 | -13 | x | 0
Nc1c(C(=O)NCc2ccco2)c2nc3ccccc3nc2n1CCc1ccc(F)cc1 | 6 | -8 | -3 | -63* | -2
O=C(CN1C(=O)COc2ccccc21)NCCCN1CCN(c2ccccc2F)CC1 | 3 | 2 | -13 | -91* | 1
COc1cc(OC)cc(C(=O)NC(C)c2ccc(Br)cc2)c1 (centres undefined) | 41* | 2 | 4 | 12 | -1
O=C1Nc2ccc(Br)cc2C1(O)c1ccccc1 (centres undefined) | 5 | -5 | -4 | 1 | -11
COc1cccc(N2CCN(C(=O)c3cnn(-c4ccc(C)cc4C)c3C3CCN(C(=O)OC(C)(C)C)CC3)CC2)c1 | 1 | 0 | -7 | x | -1
CCOc1ccc(-c2cccc(NS(=O)(=O)c3c(C)cc(C)cc3C)c2)nn1 | 0 | 5 | 15 | x | 1
COc1cc(-c2nnc(-c3cccnc3)o2)cc(OC)c1OC | 1 | -2 | -88* | 1 | -11
Cc1ccc(S(=O)(=O)c2c(Nc3cc(F)ccc3F)sc(C(=O)c3ccc(F)cc3)c2N)cc1 | 57* | 3 | -69* | x | 4
COc1ccc(S(=O)(=O)n2cnc(C)c2)cc1 | -1 | 9 | 7 | 1 | -6
CCc1noc(-c2ccc(N3CCC(C)CC3)c([N+](=O)[O-])c2)n1 | 3 | -11 | 5 | x | -1
COc1ccccc1CNC(=O)C1CCN(S(=O)(=O)c2ccc(-n3cnnn3)cc2)CC1 | 5 | 3 | -39* | 2 | -7
CCOc1ccc(CCNC(=O)c2ccc(-c3nc(COc4ccc(C)cc4)c(C)o3)cc2)cc1 | 0 | 0 | -17 | x | -4
CCN(CCn1cccn1)C(=O)c1cc(COc2ccc(F)c(F)c2)on1 | 12 | 4 | -32* | 10 | -4
O=C(NCCc1ccccc1)C(=O)Nc1nccs1 | 33* | 3 | -2 | 0 | -6
COC(=O)c1ccc2c(=O)n(CCCCCC(=O)NCCc3ccc(Cl)cc3)c(=O)[nH]c2c1 | 1 | -9 | 3 | x | -1
CCOC(=O)C(Cc1ccc(OC)c([N+](=O)[O-])c1)NC(=O)CCC(=O)Nc1ccc(OC)cc1 (centres undefined) | 1 | 0 | 6 | 0 | -3
CCOc1ccc(CNC(=O)c2cnc3sc(N4CCC(C)CC4)nn3c2=O)cc1OC | 5 | -12 | -11 | x | -1
COc1cc(-c2nnc(SCCOc3ccc(Cl)cc3)o2)cc(OC)c1OC | 0 | -8 | -6 | x | -1
O=C(NC(=S)NNC(=O)c1ccccc1O)c1cccc([N+](=O)[O-])c1 | 4 | 43* | 4 | 8 | 2
C#CCOc1c(Cl)cc(/C=N/O)cc1OC | 0 | -3 | -62* | 6 | -1
CC(C)N1CC(C(=O)Nc2ccc(F)c(Cl)c2)CC1=O (centres undefined) | 6 | 4 | 5 | 9 | -1
CCOC(=O)c1ccc(NC(=O)C2=C(C)Nc3nc(SCc4ccc(Cl)cc4)nn3C2c2ccc(OC)cc2)cc1 (centres undefined) | -1 | -13 | 7 | x | -2
C=CCNC(=O)c1onc(CSc2ccc(Cl)cc2)c1C(=O)O | 0 | 12 | 6 | -1 | 0
CC(Sc1nnc(NCc2ccccc2)s1)C(=O)Nc1ccc2c(c1)C(=O)c1ccccc1C2=O (centres undefined) | 4 | 4 | -33* | 5 | -6
CN(C)n1cccc1/C=C(\C#N)S(=O)(=O)c1cccc(Cl)c1 | 6 | -9 | -35* | 0 | -8
CCOC(=O)CC1C(=O)NCCN1c1nc2ccc(C)cn2c(=O)c1/C=C1\SC(=S)N(C(C)CC)C1=O (centres undefined) | 584* | x | -47* | x | 34*
CCN(CC)S(=O)(=O)c1ccc(S(=O)(=O)NCC2CCCO2)cc1 (centres undefined) | 2 | -17 | -20 | -6 | -9
O=C(Nc1ccccc1F)c1ccc(C(=O)c2ccccc2)cc1 | 6 | -10 | -5 | -73* | -8
Cc1ccc(-c2nc(Nc3cccc(O)c3)c3ccccc3n2)cc1 | 7 | -3 | -30* | 1 | -14

High-throughput results: PubChem BioAssay, National Center for Advancing Translational Sciences (NCATS)
